From PubChem
miR-122 sensor – blocks miR-122 activity in Huh7 sensor cells; Huh7 miR-122 Renilla luciferase sensor, 48 h; neutral wells = 0, positive control = 100; AID 602342; 340,000 compounds, 0.3% hits; activation (reporter increase), % at 12.5 µM;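 active = mean replicate activation score at least 90 and every replicate individually at or above 90; inconclusive = only one of the two criteria met; inactive = neither criterion met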;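 note: higher luciferase means less miR-122 activity so hits act as miR-122 inhibitors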
PvdQ inh – blocks Pseudomonas aeruginosa PvdQ acylase activity. purified PvdQ acylase, fluorescence plate reader. inhibition, % at 10 µM. 340,000 compounds, 0.063% hits. AID 488965; in the data active = inhibition above about 30%, passing the limit was not always enough; inconclusive = no clear call, values can overlap the other calls;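 note: 0% = vehicle neutral wells and 100% = reference inhibitor wells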
PGC1a acetyl inh – PGC1a acetylation modulation, inhibitor mode. U2OS PGC1a acetylation, AlphaScreen anti-acetyl-lysine; with virally co-expressed GCN5 acetyltransferase. inhibition, % at 15.6 µM. AID 651687. 350,000 compounds, 0.17% hits;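 active = every replicate shows inhibition of at least 40%; inconclusive = mean inhibition at least 40% but some replicate below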;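 note: 0% = neutral control wells and 100% = positive control wells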
DENV2 CPE rescue – inhibitors of DENV2 cytopathic effect; DENV2-infected cells, cytopathic effect rescue, plate reader; 350,000 compounds, 1.7% hits; CPE inhibition, % at 9.99 µM; in the data active = CPE inhibition above about 20%, passing the limit was not always enough; inconclusive = no clear call, values can overlap the other calls; tested in BHK-21 cells;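 note: 0% = median of neutral control wells and 100% = median of positive control wells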
C2C12 statin – protects C2C12 myotubes from simvastatin toxicity; ATP luminescence, 48 h; scaled: DMSO 0, geranylgeraniol control 100; rescue of ATP level, % at 7.49 µM; 330,000 compounds, 0.78% hits; AID 602340;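 active = mean ATP rescue above about 67%, or every replicate alone reaching that limit, limit read from the data, passing the limit was not always enough; inconclusive = no clear call, values can overlap the other calls; inactive = mean under the limit and some replicate under it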;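 note: myotubes were challenged with 10 µM simvastatin during compound exposure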
* hit, by the source's call; ? = inconclusive; . = no result given; [ ] = dose if it differs, or a comment. Sampled rows, rich in hits. Any-hit rate of the full collection: about 2.2%.

SMILES | miR-122 sensor | PvdQ inh | PGC1a acetyl inh | DENV2 CPE rescue | C2C12 statin
NC(=O)c1cccc(S(=O)(=O)N2CCCCC2)c1 | -2 | 14 | -4 | . | -1
C[C@@H]1CN([C@H](C)CO)C(=O)c2cc(/C=C/c3ccccc3)cnc2O[C@H]1CN(C)S(C)(=O)=O | -1[16.7 µM] | . | -16 | 18 | -8
O=C(O)CCCCCN1C(=O)/C(=C/c2cn(-c3ccccc3)nc2-c2cccs2)SC1=S | . | -4 | . | -5 | .
Cc1noc(C)c1NC(=O)Nc1ccc2c(c1)C(=O)N([C@H](C)CO)C[C@H](C)[C@H](CN(C)S(=O)(=O)c1cn(C)cn1)OCCCC[C@@H](C)O2 | 3[16.7 µM] | . | -1 | . | .
Cc1cccc(S(=O)(=O)N2CC[C@@H]3[C@H]2c2cc(-c4ccc(C#N)cc4)ccc2N(C)[C@H]3CO)c1 | 12[16.7 µM] | . | 0 | 13 | -18
CC(C)C(=O)Nc1ccc2c(c1)C(=O)N(C)[C@H]1CC[C@H](CC(=O)Nc3ccccc3F)O[C@@H]1CO2 | 10[16.7 µM] | . | 0 | 78* | 24
CCC(=O)N1CCc2cc(Br)cc(S(=O)(=O)NCCN3CCCC3)c21 | -1 | -12 | -10 | ? | -7
CCCc1ccc(C(O)c2ncc(-c3cccc(F)c3)[nH]2)cc1 (centres undefined) | 36 | . | 43* | 1 | -13
OC[C@@H]1[C@H](c2ccccc2)C2(CN(Cc3nccs3)C2)N1Cc1cccnc1 | . | . | -6 | -6 | .
C[C@H](CO)N1C[C@H](C)[C@@H](CN(C)C(=O)Nc2ccc(C(F)(F)F)cc2)Oc2c(NC(=O)C3CC3)cccc2C1=O | -4[16.7 µM] | . | -1 | -5 | -11
C[C@@H]1CN([C@@H](C)CO)C(=O)c2cc(Br)cnc2O[C@@H]1CN(C)C(=O)C1CCC1 | -4[16.7 µM] | . | 10 | . | 18
COc1ccc(S(=O)(=O)NNC(=O)c2ccccc2-n2cccc2)cc1 | 4 | -13 | 0 | 2 | 112*
COc1cccc(NC(=O)c2nn(C)c(C(=O)Nc3cccc(OC)c3)c2[N+](=O)[O-])c1 | . | -3 | . | -4 | -1
C[C@H]1CN([C@@H](C)CO)C(=O)c2cccc(NS(=O)(=O)c3ccc(F)cc3)c2O[C@@H]1CN(C)C(=O)Nc1cccc2ccccc12 | . | . | -8 | 11 | .
O=C(C[C@H]1CC[C@H]2[C@@H](COC[C@H](O)CN2C(=O)c2cccnc2)O1)NCc1ccc(-c2ccccc2)cc1 | -2[16.7 µM] | . | 6 | 22* | 3
COc1ccc(CN(C)C[C@@H]2Oc3ccc(NS(=O)(=O)c4ccccc4)cc3CC(=O)N([C@H](C)CO)C[C@H]2C)cc1 | 7[16.7 µM] | . | 2 | 15 | ?
N#Cc1ccc(C(C(=O)NCc2ccccc2)n2c(=O)c(-c3cc4ccccc4[nH]3)nc3ccccc32)cc1 (centres undefined) | . | . | . | 4 | .
O=C(c1ccc2c(c1)OCO2)N1CC[C@@H]2[C@H](CO)Nc3ccc(-c4ccccc4)cc3[C@@H]21 | 5[16.7 µM] | . | 5 | 23* | 27
O=C(CSc1nc2ccccc2c(=O)n1-c1ccc(F)cc1)Nc1cc(S(=O)(=O)N2CCOCC2)ccc1Cl | . | -9 | . | . | .
Cc1ccc(NC(=O)Nc2cc(C)on2)cc1 | . | 2 | 3 | 5 | .
CC(C)Cc1nnc(NC(=O)Cc2ccccc2[N+](=O)[O-])s1 | 126* | -13 | . | 1 | -3
COc1cccc(OC)c1NC(=O)C1CCCN1C(=O)NCc1ccccc1 (centres undefined) | 3 | -15 | 97* | . | 12
O=C(O)CCCCCCC(=O)Nc1ccc(C2OC(CSCCO)CC(c3ccccc3)O2)cc1 (centres undefined) | . | . | -5 | 4 | .
O=C(Cc1cccnc1)N1CC(=O)N2[C@H](CO)[C@@H](c3ccc(C4=CCCC4)cc3)[C@@H]2C1 | . | . | 0 | -3 | .
Cn1nc(-c2ccccn2)nc2c(=O)n(C)c(=O)nc1-2 | -8 | 10 | 80* | -8 | .
SMILES | miR-122 sensor | PvdQ inh | PGC1a acetyl inh | DENV2 CPE rescue | C2C12 statin
O=C(O)C1CC=CCC1C(=O)Nc1ccccc1 (centres undefined) | -1 | 6 | -4 | . | 6
O=C(CN1C(=O)CSc2ccccc21)Nc1ccccc1C(=O)N1CCOCC1 | 3 | -18 | -30 | . | 90*
COc1cc(CN2CC3(CCN(C(=O)Nc4cccc(F)c4)CC3)c3c(n(C)c4cc(OC)ccc34)[C@@H]2CO)cc(OC)c1 | . | . | -8 | 13 | .
COc1cc(OC)cc(-c2oc(=O)c3cc(OC)c(OC)cc3c2C#CCCO)c1 | -1 | 3 | 12 | 30* | -18
CCCc1cc(=O)oc2cc(OCc3nn[nH]n3)ccc12 | 164* | -7 | . | . | -2
CCOc1ccccc1OCCOCCOc1c(Cl)cccc1Cl | . | 7 | . | . | .
COc1ccc2c3c([nH]c2c1)[C@H](CO)N(C(=O)CN(C)C)CC31CN(Cc2ccccc2Cl)C1 | . | . | -36 | 33* | .
Cc1c(NC(=O)C(Sc2ccccc2)c2ccccc2)cccc1[N+](=O)[O-] (centres undefined) | -1 | -12 | -21 | . | 112*
O=c1[nH]nc(-c2ccc(NCCCO)c([N+](=O)[O-])c2)c2ccccc12 | -5 | -13 | 59* | 1 | -10
Cc1ccc(S(=O)(=O)Nc2ccc3c(c2)C(=O)N([C@@H](C)CO)C[C@H](C)[C@H](CN(C)C(=O)CCC(F)(F)F)OCCCC[C@@H](C)O3)cc1 | 9[16.7 µM] | . | -6 | -5 | .
COc1ccc(NC(=O)N[C@H]2CC[C@H](CCn3cc(-c4ccccc4F)nn3)O[C@@H]2CO)cc1 | . | . | 69* | -4 | -1
C[C@H](CO)N1C[C@H](C)[C@H](CN(C)Cc2ccccn2)Oc2ncc(C#CC3CC3)cc2C1=O | -5[16.7 µM] | . | 6 | 1 | -4
COc1ccc(C(=O)/C=C/C(=O)N(Cc2ccccc2)C(C(=O)NC2CCCCC2)c2ccncc2)c(O)c1 (centres undefined) | -5 | -11 | -5 | 41* | .
CO[C@H]1CN(C)C(=O)c2cc(NC(=O)c3cnccn3)ccc2OC[C@H](C)N(CC2CC2)C[C@@H]1C | . | . | 7 | 35* | .
CCn1cc(/C=C(\NC(=O)c2cc(OC)c(OC)c(OC)c2)C(=O)NCCN2CCOCC2)c2ccccc21 | -2 | -14 | 13 | 2 | 4
C[C@H](CO)N1C[C@H](C)[C@@H](CN(C)C(=O)NC2CCCC2)Oc2ncc(C3=CCCC3)cc2C1=O | . | . | 4 | -2 | .
COc1ccc2c3c(n(C)c2c1)[C@@H](CO)N(C(=O)c1ccccn1)CC31CCN(C)CC1 | . | . | -6 | 35* | .
Cc1ccc(C)c(S(=O)(=O)N2CCC(c3nc4c(nnn4Cc4ccc5c(c4)OCCO5)c(=O)[nH]3)CC2)c1 | -1 | -13 | . | -2 | 77*
C[C@H](CO)N1C[C@H](C)[C@@H](CN(C)S(=O)(=O)c2ccc(Cl)cc2)Oc2ccc(NC(=O)Nc3cccc4ccccc34)cc2CC1=O | 8[16.7 µM] | . | 0 | 42* | -24
C[C@H]1CN([C@@H](C)CO)C(=O)Cc2cc(NC(=O)NC3CCCCC3)ccc2O[C@@H]1CN(C)C(=O)Nc1cccc2ccccc12 | 2[16.7 µM] | . | 30 | 3 | 36
Cc1ccccc1S(=O)(=O)NCC[C@@H]1CC[C@@H](NC(=O)C2CCCCC2)[C@@H](CO)O1 | . | . | 1 | 27* | 2
COCC1COS(=O)(=O)NC1(C)C (centres undefined) | 2 | -10 | 3 | 20* | 0
COc1ccc(NC(=O)c2ccc3nc(-c4ccccc4)c(-c4ccccc4)nc3c2)c(OC)c1 | . | 6 | . | 1 | .
CN(C)CC#Cc1ccc([C@H]2[C@H](CO)N3C(=O)CN(C(=O)c4ccccc4)C[C@@H]23)cc1 | . | . | -3 | 1 | .
C[C@H](CO)N1C[C@H](C)[C@H](CN(C)C(=O)Nc2ccc3c(c2)OCO3)Oc2ccc(NC(=O)CCCCCC(=O)Nc3ccccc3N)cc2C1=O | . | . | -3 | 48* | .
O=S1(=O)CCOC[C@H](c2ccccc2)N1Cc1cccc(Cl)c1 | -10 | 43* | . | 6 | 10
C=CC[C@H](CC(=O)NCCO)C(=O)N[C@@H](C)COC(=O)[C@H](CC=C)CC(=O)OC(C)(C)C | -7 | -5 | 2 | -2 | -11
